Experimental data taken from PubChem BioAssay (NCI).
Compounds without any hit were thinned out: in the full panel of roughly 83,000, 20% have a hit.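 Cells were grown in 96-well plates and exposed to the test compound at a single concentration for 48 hours; results are reported as percent growth, with values below 10 considered active.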 A number with no mark means an inactive call. Activity calls are given as the source filed them.

Experiments:
Assay in all cases: NCI-60 one-dose screen, 48 h (100 = growth as untreated, 0 = no growth, -100 = all killed)
Settings in all cases: 10 µM unless noted
DU-145 prostate = system: DU-145 prostate
K-562 leukemia = system: K-562 leukemia
MALME-3M melanoma = system: MALME-3M melanoma
MDA-MB-231 breast = system: MDA-MB-231 breast
RXF 393 renal = system: RXF 393 renal
SF-268 CNS = system: SF-268 CNS
SF-295 CNS = system: SF-295 CNS
SF-539 CNS = system: SF-539 CNS
UACC-257 melanoma = system: UACC-257 melanoma
M14 melanoma = system: M14 melanoma
HCT-15 colon = system: HCT-15 colon
HT29 colon = system: HT29 colon
SNB-75 CNS = system: SNB-75 CNS
SNB-19 CNS = system: SNB-19 CNS
U251 CNS = system: U251 CNS
PC-3 prostate = system: PC-3 prostate
SK-MEL-5 melanoma = system: SK-MEL-5 melanoma
UACC-62 melanoma = system: UACC-62 melanoma
LOX IMVI melanoma = system: LOX IMVI melanoma
SK-MEL-28 melanoma = system: SK-MEL-28 melanoma

| SMILES | growth (DU-145 prostate) | growth (K-562 leukemia) | growth (MALME-3M melanoma) | growth (MDA-MB-231 breast) | growth (RXF 393 renal) | growth (SF-268 CNS) | growth (SF-295 CNS) | growth (SF-539 CNS) | growth (UACC-257 melanoma) | growth (M14 melanoma) | growth (HCT-15 colon) | growth (HT29 colon) | growth (SNB-75 CNS) | growth (SNB-19 CNS) | growth (U251 CNS) | growth (PC-3 prostate) | growth (SK-MEL-5 melanoma) | growth (UACC-62 melanoma) | growth (LOX IMVI melanoma) | growth (SK-MEL-28 melanoma) |
| --- | --- | --- | --- | --- | --- | --- | --- | --- | --- | --- | --- | --- | --- | --- | --- | --- | --- | --- | --- | --- |
| COc1ccc(/C=C2\Oc3cc(OCCN4CCC(Cc5ccccc5)CC4)ccc3C2=O)cc1OC | 82.5% | 7.36% (active) | 52.7% | 53.5% | 48% | 79.8% | 82.6% | 83% | 73.3% | 30.2% | 33.5% | 21.7% | 80.8% | 92.6% | 70.9% | 78.1% | 42.7% | 74.4% | 7.25% (active) | 81.5% |
| C=C(C)[C@@H]1CC[C@]2(N=C=O)CC[C@]3(C)[C@H](CC[C@@H]4[C@@]5(C)Cc6c([nH]c7ccccc67)C(C)(C)[C@@H]5CC[C@]43C)[C@@H]12 | 63.2% | 3.74% (active) | 101% | 68.4% | 81.6% | 80.7% | 111% | 89.3% | 109% | 70.5% | 47% | 98.5% | 79.8% | 91.4% | 65.4% | 40.3% | 101% | 101% | 87.7% | 106% |
| CN1CCN(c2ccc(-c3cnc4c(-c5csc6ccccc56)cnn4c3)cc2)CC1 | 9.16% (active) | 3.45% (active) | -70.1% (active) | -25.3% (active) | -66.4% (active) | -15.8% (active) | -49.7% (active) | -86.4% (active) | -76.3% (active) | -71.8% (active) | -4.7% (active) | -40.4% (active) | -54.4% (active) | 13.3% | -87.3% (active) | -12.4% (active) | -100% (active) | -2.26% (active) | -91.2% (active) | -7.59% (active) |
| COc1ccc(C(=O)COC(=O)[C@H](C[Se][Se]C[C@H](NC(=O)c2ccc(Br)cc2F)C(=O)OCC(=O)c2ccc(OC)cc2)NC(=O)c2ccc(Br)cc2F)cc1 | -70.6% (active) | 9.64% (active) | -45.9% (active) | -57.5% (active) | -90.5% (active) | -54.3% (active) | -31.7% (active) | -93.9% (active) | -43.8% (active) | -73.9% (active) | -30.7% (active) | 10.7% | -95.6% (active) | -38.1% (active) | -85.3% (active) | -63.8% (active) | -8.07% (active) | -89.5% (active) | -50.8% (active) | -74.5% (active) |
| Oc1ccc(-c2nc3ccc4[nH]ncc4c3c3c2CCCC3)c2cccnc12 | 11.6% | 7.23% (active) | -3.69% (active) | 18.8% | -9.52% (active) | 0.245% (active) | -4.23% (active) | -1.03% (active) | -20.4% (active) | 3.35% (active) | 4.75% (active) | 12.1% | -23.1% (active) | 13.7% | -4.46% (active) | 7.83% (active) | -4.91% (active) | -11.5% (active) | 3.42% (active) | 13.3% |
| O=c1c2cc(F)ccc2sc2c(N3CCCCC3)nc3ccccc3c12 | 107% | 112% | 104% | 98.9% | 104% | 102% | 101% | 102% | 97.3% | 96.8% | 103% | 98% | 90.2% | 101% | 94.1% | 98.1% | 97.8% | 96.1% | 97.1% | 109% |
| COc1ccc2c(c1)c(-c1nn3cc(-c4cccs4)nc3s1)cn2C | 89.7% | 51% | 72.1% | 54.1% | 96.3% | 80.3% | 66.9% | 81.3% | 105% | 71.6% | 47.6% | 52.1% | 50.3% | 82.5% | 65.9% | 69.6% | 66.7% | 64.1% | 54.1% | 97.8% |
| NCCCNc1nc2ccccc2c2c(=O)c3cc(F)cc(F)c3sc12 | 73.4% | -42.9% (active) | 73.6% | 18.2% | 63.6% | 81.7% | 105% | -92.3% (active) | 100% | -85.2% (active) | 77% | -49.7% (active) | 74.7% | 87.1% | -69.2% (active) | 73.8% | 92.3% | 103% | 60% | -87.1% (active) |
